PubChem BioAssay (Tox21)
Records with an inconclusive call do not appear. Activity calls are given as the source filed them. Unless noted, calls come from the whole dose curve; as a rule, active = well fitted curve in the direction sought with a large enough effect in the repeat runs; inconclusive = weak or mixed curves; inactive = no such curve, though single readings can be large; an effect the other way counts as inactive or inconclusive.

Key:
[1] = qHTS assay to identify small molecule antagonists of the retinoid-related orphan receptor gamma (ROR-gamma) signaling pathway - cell viability counter screen (AID 1159520); note: nearly all actives have a fitted effect of over 50% in size; note: potency is the fitted concentration of half-maximal effect
Summary of the method: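 Tet-on ROR gamma CHO cells were given compounds for 2 hr, then doxycycline hyclate at 1 uM final, and incubated 16 hr at 37 C. Viability was measured as ATP content by CellTiter-Glo luminescence.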

[2] = target: Nuclear receptor ROR-gamma (Homo sapiens) (UniProt P51449); test: qHTS assay to identify small molecule antagonists of the retinoid-related orphan receptor gamma (ROR-gamma) signaling pathway (AID 1159521; note: nearly all actives have a fitted effect of over 50% in size; note: potency is the fitted concentration of half-maximal effect)
Summary of the method: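 Cells were plated, rested 4 h at 37 C, exposed to compounds for 2 h, then given 1 uM final doxycycline hyclate to induce RORγ expression. After 16 h, ONE-Glo luminescence from the ROR response element reporter was measured.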

[3] = qHTS assay to identify small molecule agonists of the AP-1 signaling pathway - cell viability counter screen (AID 1159525; calls by dose curve; note: nearly all actives have a fitted effect of over 55% in size; note: potency is the fitted concentration of half-maximal effect)
Summary of the method: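 Same-well cytotoxicity counter screen of the Tox21 10K library in ME-180 cells. The readout is ATP-dependent luminescence after 5 h compound treatment. Data are normalised to DMSO and tetra n-octyl ammonium bromide controls.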

[4] = target: Retinoic acid receptor RXR-alpha (Homo sapiens) (UniProt P19793); test: qHTS assay to identify small molecule agonists of the RXR signaling pathway (AID 1159527; calls by dose curve; note: nearly all actives have a fitted effect of over 35% in size)
Sequence of Retinoic acid receptor RXR-alpha (Homo sapiens) (P19793 whole entry, looked up): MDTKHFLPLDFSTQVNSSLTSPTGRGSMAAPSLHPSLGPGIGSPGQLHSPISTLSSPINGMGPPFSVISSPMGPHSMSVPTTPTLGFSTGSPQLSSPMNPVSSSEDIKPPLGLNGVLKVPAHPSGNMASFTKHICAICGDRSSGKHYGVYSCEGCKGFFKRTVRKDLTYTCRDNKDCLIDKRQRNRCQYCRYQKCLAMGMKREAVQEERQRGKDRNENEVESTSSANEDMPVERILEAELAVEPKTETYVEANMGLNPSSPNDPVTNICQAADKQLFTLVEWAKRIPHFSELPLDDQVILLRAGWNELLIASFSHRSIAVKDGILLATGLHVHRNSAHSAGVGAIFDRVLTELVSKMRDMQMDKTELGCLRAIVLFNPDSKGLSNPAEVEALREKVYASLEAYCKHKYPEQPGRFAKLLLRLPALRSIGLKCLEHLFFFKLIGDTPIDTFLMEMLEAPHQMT
Summary of the method: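 Cells plated at 2,000/well, rested 5 hr at 37 C, pin-dosed with DMSO compound solutions, incubated 16 hr, then loaded with B/G FRET substrate for 2 hr at RT before dual-emission fluorescence reading.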

[5] = qHTS assay to identify small molecule agonists of the RXR signaling pathway - cell viability counter screen (AID 1159529); note: nearly all actives have a fitted effect of over 50% in size; note: potency is the fitted concentration of half-maximal effect
Summary of the method: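 Steps: seed RXR-alpha-UAS-bla HEK 293T cells in assay medium containing 2% charcoal-stripped FBS; incubate 5 hr; add compounds in DMSO; incubate 16 hr at 37 C; after the bla read, add CellTiter-Glo and read luminescence at 30 min.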

[6] = qHTS assay to identify small molecule antagonists of the retinoic acid receptor (RAR) signaling pathway (AID 1159552; note: nearly all actives have a fitted effect of over 50% in size; note: potency is the fitted concentration of half-maximal effect)
Summary of the method: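 Retinol at 1 uM final stimulated RARE-luciferase expression in C3RL4 cells exposed to test compounds for 6 hr at 37 C. Reduced luminescence, read 30 min after detection reagent, indicated pathway antagonism.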

[7] = qHTS assay to identify small molecule antagonists of the estrogen related receptor (ERR) signaling pathway from Tox21 library - cell viability counter screen (AID 1224834); note: nearly all actives have a fitted effect of over 30% in size; note: potency is the fitted concentration of half-maximal effect
Summary of the method: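 CellTiter-Fluor fluorescence, read after 30 min at 37 C, measures viability of ERR cells. Cells plated at 2,000/well and incubated 6 h before pin-tool compound addition, then exposed 17.5 hours at 37 C.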

[8] = qHTS assay to identify small molecule agonists of the AP-1 signaling pathway (AID 1159526; calls by dose curve)
[9] = qHTS assay to identify small molecule antagonists of the retinoid acid receptor (RAR) signaling pathway - cell viability counter screen (AID 1159551); note: nearly all actives have a fitted effect of over 35% in size; note: potency is the fitted concentration of half-maximal effect
Summary of the method: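 Cytotoxicity counter screen: ATP content quantified by CellTiter-Glo luminescence in C3RL4 cells treated 6 hr at 37 C with compound and retinol (1 uM final). Cells plated at 1,000/well and cultured overnight before dosing.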

[10] = qHTS assay to identify small molecule antagonists of the vitamin D receptor (VDR) signaling pathway - cell viability counter screen (AID 743225); note: nearly all actives have a fitted effect of over 50% in size
Summary of the method: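 HEK293T VDR-bla; cpd + 1a,25-(OH)2D3 3 nM final, 16 h 37C/5% CO2; B/G FRET substrate 2 h RT; then CellTiter-Glo 30 min RT, luminescence.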

[11] = qHTS assay to identify small molecule agonists of the retinoic acid receptor (RAR) signaling pathway (AID 1159553)
Summary of the method: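 Luminescence was measured 30 min after luciferase reagent addition at room temperature. Before that, C3RL4 reporter cells (1,000 per well, plated overnight) were treated with compound for 6 hr at 37 C and 5% CO2.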

[12] = qHTS assay to identify small molecule antagonists of the estrogen related receptor (ERR) signaling pathway - cell viability counter screen (AID 1224818);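 note: series mostly up to about 46 µM; viability measured after 17.5 h of compound exposure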
Summary of the method: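 Cytotoxicity counter screen: fluorescence from CellTiter-Fluor, added after 17.5 h compound exposure at 37 C and read 30 min later. ERR cell line seeded at 2,000 cells/well, preincubated 6 h before dosing.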

[13] = qHTS assay to identify small molecule antagonists of the estrogen related receptor (ERR) signaling pathway (AID 1224819)
Summary of the method: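 LOPAC library screened for antagonism as reduced One-Glo luminescence in ERR reporter cells (2,000/well). Compounds were added after 6 h pre-incubation and left 18 h at 37C; reading followed a 30 min room-temperature reagent step.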

[14] = qHTS assay to identify small molecule agonists of the estrogen related receptor (ERR) signaling pathway (AID 1224820)
Summary of the method: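 An ERR cell line provided by NTP was seeded at 2,000 cells per well and allowed to settle for 6 h before compounds in DMSO were added. After 18 h at 37 C, luciferase activity was measured by One-Glo luminescence.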

[15] = system: estrogen-related receptor alpha (ERRalpha) with PGC-1alpha coactivator, human; test: qHTS assay to identify small molecule antagonists of the estrogen related receptor signaling pathway with the pleiotropic PPARgamma coactivator (PGC) (AID 1224821; calls by dose curve)
Summary of the method: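 A PGC/ERR cell line supplied by NTP is seeded, allowed 6 h at 37 C, and treated with test compounds in DMSO for 18 h. Signal is then measured as luciferase luminescence using One-Glo.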

[16] = qHTS assay to identify small molecule antagonists of the estrogen related receptor signaling pathway with the pleiotropic PPARgamma coactivator (PGC) cell viability counter screen (AID 1224822; note: series mostly up to about 46 µM)
Summary of the method: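 Viability counter-screen read by fluorescence intensity after 30 min with CellTiter-Fluor at 37 C; PGC/ERR reporter cells were exposed to compounds for 17.5 h at 37 C following a 6 h preincubation.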

[17] = qHTS assay to identify small molecule agonists of the estrogen related receptor signaling pathway with the pleiotropic PPARgamma coactivator (PGC) (AID 1224823)
Summary of the method: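 Compounds dissolved in DMSO are added by pin tool to PGC/ERR cells that have settled for 6 h, and incubation continues 18 h at 37 C. Reporter output is measured as One-Glo luminescence.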

Measured: Potency

CCOP(=S)(OCC)SCS(=O)(=O)C(C)(C)C
inactive: [1] | [2] | [3] | [4] | [5] | [6] | [7]

CC(=[OH+])/C=C(/C)[O-].CC(=[OH+])/C=C(\C)[O-].CC(=[OH+])/C=C(\C)[O-].[Fe]
inactive: [1] | [3] | [8] | [4] | [5] | [9] | [7]

NC(=O)c1ccc(N)nc1
active: [1] 1.22 µM | [2] 0.611 µM | [5] 13.8 µM
inactive: [8]

N#Cc1ccccc1N
inactive: [1] | [3] | [8] | [4] | [5] | [9] | [7]

COC[C@H](C)N(C(=O)CCl)c1c(C)csc1C
inactive: [1] | [3] | [8] | [4] | [5] | [9] | [7]

CC(C)(COCC1CO1)COCC1CO1 (configuration not stated)
inactive: [1] | [3] | [8] | [4] | [5] | [9] | [6] | [7]

Oc1ccc(I)cc1
inactive: [1] | [3] | [8] | [4] | [5] | [9] | [7]

N#Cc1ccc(O)cc1
inactive: [1] | [3] | [8] | [4] | [9] | [6] | [7]

Oc1ccccc1Br
inactive: [1] | [3] | [8] | [4] | [9] | [6] | [7]

CC(C)(c1ccc(O)c(-c2ccccc2)c1)c1ccc(O)c(-c2ccccc2)c1
active: [1] 43.3 µM | [2] 21.7 µM | [3] 17.4 µM | [9] 54.5 µM | [6] 54.5 µM | [7] 61.1 µM

c1cc[c]([Sb]([c]2ccccc2)[c]2ccccc2)cc1
active: [2] 61.1 µM | [6] 61.1 µM
inactive: [1] | [9] | [7]

O=[N+]([O-])c1cc([N+](=O)[O-])c2ccccc2c1
not listed: [3] | [4] | [6] | [8]
inactive: all other assays above

N#CCCO
inactive: [1] | [3] | [8] | [4] | [5] | [9] | [6] | [7]

OC(c1ccc(Cl)cc1)(c1ccc(Cl)cc1)C(Cl)(Cl)Cl
inactive: [10] | [3] | [5] | [9] | [6] | [11] | [7]
active: [1] 61.1 µM

O=C1c2ccccc2C(=O)C1C(=O)C(c1ccccc1)c1ccc(Cl)cc1 (configuration not stated)
active: [1] 30.6 µM | [2] 5.45 µM
inactive: [3] | [9] | [6] | [11]
